High-throughput results deposited in PubChem BioAssay by The Scripps Research Institute Molecular Screening Center.
DAX1 inh-1 = inhibitors of human orphan nuclear receptor DAX1 (NR0B1) | P51843 | HEK293 Gal4-DAX1 luciferase reporter, luminescence | inhibition, % at 6.75 µM | 0.99% of 340,000 active;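 active means inhibition above the mean over all tested compounds plus 3 SD, cut at about 4.2% in these data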;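 further: 0% = DAX1-transfected cells with DMSO and 100% = empty-vector control cells with DMSO; inhibition shows as a rise in luminescence from relieved DAX1 repression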
Target sequence (P51843 207-470 limits assumed): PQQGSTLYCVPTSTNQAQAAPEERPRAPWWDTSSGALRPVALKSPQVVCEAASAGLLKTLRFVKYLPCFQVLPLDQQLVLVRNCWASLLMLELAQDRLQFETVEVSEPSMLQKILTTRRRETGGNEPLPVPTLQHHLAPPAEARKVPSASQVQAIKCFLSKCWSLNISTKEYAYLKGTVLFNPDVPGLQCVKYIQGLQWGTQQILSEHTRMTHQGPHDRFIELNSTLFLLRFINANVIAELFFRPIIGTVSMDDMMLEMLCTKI
DAX1 inh-2 = inhibitors of DAX1 repression of SF-1 activated StAR promoter | HEK293T StAR-luciferase reporter, SF-1/DAX-1 repression relief | inhibition, % at 6.8 µM | 1.1% of 370,000 active | AID 652010;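 active means inhibition above the mean over all tested compounds plus 3 SD, cut at about 3.6% in these data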;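 further: 0% = DAX-1 cells with DMSO and 100% = cells lacking DAX-1 with DMSO; higher inhibition means more luminescence from relief of DAX-1 repression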
hgDAF12 agonist = hgDAF-12 agonism, primary luciferase screen; activation, % at 6.8 µM; 1.8% of 370,000 active; HEK293 GAL4-hgDAF12 UAS-luciferase reporter, agonist luminescence; normalized to butyrate control; AID 687014;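 active means activation above a cutoff set at the mean of all screened compounds plus 3 SD, cut at about 10% in these data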;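 further: 0% = DMSO wells and 100% = sodium butyrate wells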
ssDAF12 agonist = S. stercoralis DAF-12 activation, primary screen | HEK293 ssDAF-12/GRIP1 lit1-tk-luc reporter, luminescence; % of 3 µM dafachronic acid response | activation, % at 6.8 µM | 1% of 370,000 active;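 active means activation above the mean over all tested compounds plus 3 SD, cut at about 0.9% in these data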;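 further: 0% = DMSO-only wells and 100% = 3 µM delta7-dafachronic acid wells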
Wee1 stabilizer = human Wee1 degradation inhibition, primary screen. P30291. 1.2% of 220,000 active. reporter increase, % at 5 µM. HeLa Luc-Wee1K328M stability, luciferase luminescence; 100% = proteasome inhibitor MG132 effect. AID 1321;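 active means activation above the mean of all tested compounds plus 3 SD, set per screening run, cut at about 8.8% in these data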;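 further: cells exposed to compound for 20 h before luminescence read; 0% = DMSO alone and 100% = MG132 at 30 µM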
hcDAF-12 act = H. contortus DAF-12 activation, primary screen. HEK293 hcDAF-12 lit1-tk-luc reporter, luminescence; 0% DMSO, 100% Δ7-dafachronic acid. activation, % at 6.8 µM. 1.4% of 370,000 active;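 active means activation above the mean of all tested compounds plus 3 SD, cut at about 5.5% in these data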;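 further: 100% = response to 3 µM Δ7-dafachronic acid high control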
LXRb hcDAF ctr = LXR-beta agonism as hcDAF-12 counter-screen; shares compounds with hcDAF-12 act; HEK293 Gal4-LXR tk-luc reporter, luminescence, 24 h; normalized: DMSO 0%, positive control 100%; activation, % at 6.8 µM; 3,400 tested, under 10 active;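 active means mean percent activation of the reporter above a cutoff set as the average over tested compounds plus their standard deviation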
Target sequence (P55055 whole entry, looked up, the tested form may be a part): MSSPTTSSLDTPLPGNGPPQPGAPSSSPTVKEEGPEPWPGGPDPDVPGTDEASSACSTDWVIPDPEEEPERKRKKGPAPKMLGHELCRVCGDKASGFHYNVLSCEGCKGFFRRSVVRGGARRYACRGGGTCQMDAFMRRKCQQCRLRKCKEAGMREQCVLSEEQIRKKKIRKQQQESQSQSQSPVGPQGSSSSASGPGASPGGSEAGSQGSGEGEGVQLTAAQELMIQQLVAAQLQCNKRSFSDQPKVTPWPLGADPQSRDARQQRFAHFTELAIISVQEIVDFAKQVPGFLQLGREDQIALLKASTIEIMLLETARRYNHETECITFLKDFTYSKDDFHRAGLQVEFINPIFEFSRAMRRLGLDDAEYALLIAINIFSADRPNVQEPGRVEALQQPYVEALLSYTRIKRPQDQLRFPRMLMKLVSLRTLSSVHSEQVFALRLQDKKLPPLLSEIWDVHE
hcDAF12 ag = hcDAF-12 agonism, confirmation assay | shares compounds with hcDAF-12 act | HEK293 hcDAF-12 lit1-tk-luc reporter, luminescence; % of Δ7-dafachronic acid response | activation, % at 6.8 µM | 61% of 3,400 active;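 active means mean activation across triplicate tests above the threshold derived from the earlier primary screen, cut at about 5.5% in these data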;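 further: 0% = DMSO only wells and 100% = 3 µM Δ7-dafachronic acid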
Starred values were filed as active, the others as inactive; nt = no result given. Shown are actives, neighbours in structure and some others; about 4.6% of the full set was active somewhere.

SMILES | DAX1 inh-1 | DAX1 inh-2 | hgDAF12 agonist | ssDAF12 agonist | Wee1 stabilizer | hcDAF-12 act | LXRb hcDAF ctr | hcDAF12 ag
O=C(/C=C/c1cccc([N+](=O)[O-])c1)c1ccco1 | 0 | -1 | 2 | -1 | nt | -1 | nt | nt
COc1ccccc1OCCNC(=O)c1cc(F)c(F)cc1Cl | 1 | 0 | 3 | 0 | -2 | 7.8* | 0 | 3
CC(=O)c1ccc(NC(=O)c2sc3nc(C)c(C)c(C)c3c2N)cc1 | 6.7* | 2 | 10 | 1.2* | nt | 8.2* | 1 | 5.8*
O=S(=O)(NCc1c(Cl)cccc1Oc1ccccc1)c1ccccc1 | 0 | 0 | -3 | -1 | 5 | 20* | 0 | -1
O=C(NC1CCCCCC1)c1ccc(OCC2CCCO2)cc1 (centres undefined) | 2 | 2 | 7 | 0 | 1 | 9.8* | 1 | 4
CN(C)CCNC(=O)CNC(=S)N(Cc1ccccc1)Cc1cccnc1 | 1 | 0 | -1 | -1 | -2 | 0 | nt | nt
O=C(C1CCCCC1)n1ccc2ccc(-c3ccc4ccn(Cc5ccccc5)c4c3)cc21 | nt | 0 | 1 | -1 | nt | -1 | nt | nt
COC(=O)[C@@]12C[C@@H](CC(=O)N3CCSCC3)C(=O)N(Cc3ccc4c(c3)OCO4)C1=CCC(C)(C)C2 | nt | 0 | -2 | -1 | nt | -2 | nt | nt
c1ccc(N2CC3CCc4ccccc4C3=N2)cc1 (centres undefined) | 4 | 1 | 7 | 1.4* | -2 | 12* | 1 | 12*
COc1cc(C(=O)N(Cc2ccccc2)c2cccc(C)c2)ccc1OCC(=O)N1CCOCC1 | 3 | 0 | -3 | -1 | nt | 1 | nt | nt
CN(C)c1ccc(/C=N/Nc2nncc3ccccc23)cc1 | 2 | 4 | 14* | 1.4* | nt | 8.0* | 2 | 11*
Cc1cccc(NC(=S)N2CCN(c3ccccn3)CC2)c1 | 0 | 0 | 1 | -1 | nt | -2 | nt | nt
O=C(Nc1ccc2ccccc2c1)NC1CCCCN(Cc2ccc(Cl)cc2)C1=O (centres undefined) | nt | -1 | 6 | 2.9* | nt | 9.2* | 0 | 0
N#C/C(=C\c1cn(-c2ccccc2)nc1-c1cc2ccccc2o1)c1nc2ccccc2[nH]1 | 2 | 1 | 6 | 0 | 5 | 6.6* | 0 | 1
Cc1cc(NS(=O)(=O)c2ccc(NC(=O)Nc3ccccc3)cc2)no1 | 1 | 0 | -1 | -1 | -2 | 0 | nt | nt
CCOc1ccc(N2C(=O)C(=O)/C(=C(/O)c3ccccc3)C2c2ccccc2[N+](=O)[O-])cc1 (centres undefined) | 0 | 1 | 2 | 1.3* | 4 | 9.4* | 0 | 3
COc1ccc(/C(C)=N/Nc2nc3ccccc3nc2C)cc1OC | 5.1* | 2 | 9 | 0 | -2 | 8.4* | 0 | 0
CCN1CCN(/C=N/c2nc(C)cs2)CC1 | 0 | 2 | 8 | 0 | 0 | 6.8* | 0 | 2
Cc1ccc(OCC(=O)O/N=C(\N)c2cccnc2)cc1 | 2 | -1 | 6 | -1 | -1 | 0 | nt | nt
Cc1cccc(N2O[C@H]3C=C[C@@H]2C3)n1 | nt | 0 | 2 | 0 | nt | 9.4* | 0 | 5.6*
COc1cc(OC)c(C(=O)Nc2ccc(C(=O)c3ccccc3)cc2)cc1OC | 1 | 0 | -2 | -1 | nt | -3 | nt | nt
COc1cc(OC)cc(C(=O)Nc2ccc(-c3nc4ccccc4o3)cc2)c1 | -2 | 0 | -5 | -2 | -1 | -2 | nt | nt
Oc1oc(-c2ccccc2)nc1C=Nc1cccc2ccccc12 | 0 | -1 | 3 | 0 | 2 | 12* | 0 | 5
Cc1ccc([N+](=O)[O-])cc1N/C=C/C(=O)c1ccco1 | 1 | 2 | 7 | 0 | 3 | 8.1* | 0 | 6.1*
C[C@H]1/C=C/CC(=O)N[C@@H](c2ccc3ccccc3c2)[C@@H](C)/C=C/CC(=O)N[C@H]1c1ccc2ccccc2c1 | nt | -1 | 1 | 0 | nt | -3 | nt | nt
SMILES | DAX1 inh-1 | DAX1 inh-2 | hgDAF12 agonist | ssDAF12 agonist | Wee1 stabilizer | hcDAF-12 act | LXRb hcDAF ctr | hcDAF12 ag
CCOC(=O)[C@]12CCCCC/C=C\1N(Cc1ccc(OC)cc1)C(=O)[C@H]2CC(=O)N1CCN(C(=O)C2CC2)CC1 | nt | 0 | -1 | -1 | nt | -3 | nt | nt
O=C(NC(c1ccc(Cl)cc1)c1cnccn1)C1CCN(CCCOc2ccccc2)CC1 (centres undefined) | nt | 0 | 1 | -1 | nt | 0 | nt | nt
O=C(O)Cc1sc(Nc2ccccc2)nc1-c1cccs1 | 7.8* | 1 | 10 | 0 | 7 | 6.9* | 0 | 4
NC(=O)C1CCCN(C(=S)Nc2cccc3ccccc23)C1 (centres undefined) | 1 | 1 | 2 | 0 | 0 | 7.7* | 0 | 0
c1ccc(-c2cc3cc4c(cc3cn2)OCO4)cc1 | 3 | 2 | 13* | 1.4* | nt | 8.1* | 2 | 8.5*
Cc1ccc(CCNC(=O)C2CCN(S(=O)(=O)c3ccc4c(c3)CCC(=O)N4)CC2)cc1 | 1 | 1 | 1 | 0 | -2 | 0 | nt | nt
C=CCOc1ccc(C(c2c(C(=O)O)[nH]c3ccccc23)c2c(C(=O)O)[nH]c3ccccc23)cc1 | 2 | 0 | 3 | 0 | nt | 7.5* | 0 | 7.6*
COc1ccc(NC(=O)C2C3C=CC(C3)C2C(=O)O)cc1 (centres undefined) | 2 | 0 | -2 | -2 | 1 | -2 | nt | nt
Cc1cccc2sc(NS(=O)(=O)c3ccccc3)nc12 | 1 | 0 | 0 | 0 | nt | 12* | 0 | 2
O=c1[nH][nH]c(C(F)(F)F)c1C=Nc1ccccc1Cl | 1 | 0 | -1 | -1 | -1 | -1 | nt | nt
Cc1cc(CN2CCC(n3nccc3NC(=O)c3ccccc3Cl)CC2)cc(C)c1O | 0 | 0 | 1 | -2 | nt | -2 | nt | nt
COc1ccc([N+](=O)[O-])cc1NC(=O)C(C)NNC(=O)c1cccc([N+](=O)[O-])c1 (centres undefined) | 0 | -2 | -4 | -2 | nt | -2 | nt | nt
C[C@H](CO)N1C[C@H](C)[C@@H](CN(C)C(=O)c2ccc3c(c2)OCO3)Oc2cc(/C=C/c3ccccc3)ccc2S1(=O)=O | 1 | -3 | -5 | -1 | nt | -2 | nt | nt
O=C(CCCNC(=O)c1ccc(Cl)cc1)NCc1ccccc1Cl | 0 | -1 | -3 | -1 | nt | -3 | nt | nt
O=C(Oc1ccccc1/C=C\C(=O)c1cc2ccccc2o1)c1cccc(F)c1 | 3 | 0 | 10 | 0 | 4 | 11* | 1 | 7.2*
O=c1[nH]cc(S(=O)(=O)N2CCN(c3ccc(F)cc3)CC2)c(=O)[nH]1 | 1 | 0 | -2 | -1 | nt | 0 | nt | nt
